Sampled rows, rich in hits. Any-hit rate of the full collection: about 3%.
SARS PLP yeast – SARS-CoV PLP inhibition in yeast. S. cerevisiae expressing SARS-CoV PLpro, growth rescue. 0.19% of 330,000 active. Potency, µM (highest dose often 32.9 µM), for the others: at the top dose activity, positive = growth rescue, hits mostly activators. AID 485353; calls by dose curve; also: 0% is about no effect; nearly all actives have a fitted effect of over 55% in size
Sm TGR inh – inhibitors of Schistosoma mansoni thioredoxin glutathione reductase; Q962Y6; purified TGR, DTNB reduction, TNB absorbance 405 nm; 3% of 360,000 active; AID 485364; Potency, µM (doses to about 114 µM), for the others: top-dose activity change, negative = inhibition, most hits filed as inhibitors; active = well fitted inhibition curve with a large enough effect; inconclusive = small, poorly fitted or top-dose-only effect; inactive = no such curve, though single readings can be large or run the other way; also: % is scaled to controls: 0 for no effect and ±100 for the full control effect; nearly all actives have a fitted effect of over 60% in size
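TGR 20 nM + NADPH 100 uM (dispensed conc.), cpd preinc 15 min RT; start with NADPH (500 uM addition) then DTNB (15 mM addition). Kinetic TNB absorbance, 405 nm filter. Four-parameter Hill fit across titration.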
* = called active by the depositor; ? = inconclusive; / = no result given. Potency is read from the fitted curve at half-maximal effect.

SMILES | SARS PLP yeast | Sm TGR inh
Cc1ccccc1C(=O)NC(Oc1ccccc1)C(Cl)(Cl)Cl (centres undefined) | 8.8% | -6.6%
COc1cccc(CNC(=O)CCc2cn(Cc3ccccc3Cl)c3ccccc23)c1 | / | -2.8%
CCOC(=O)C1CCCN(C2CC(=O)N(c3ccc(N4C(=O)CC(N5CCCC(C(=O)OCC)C5)C4=O)cc3)C2=O)C1 (centres undefined) | 1.3% | 20µM*
CCOC(=O)c1c(C)[nH]c(C)c1S(=O)(=O)N(C)CC(=O)N1CCN(c2ccccc2OC)CC1 | / | -7.0%
CCC(=O)N1c2ccc(S(=O)(=O)CCC(=O)N3CCN(c4ccc(F)cc4)CC3)cc2CC1C (centres undefined) | / | 5.62µM*
CCc1ccc(NC(=O)Cn2cnc3sc(C)c(S(=O)(=O)N4CCC(C)CC4)c3c2=O)cc1 | / | 45.8%
Cn1c(=O)cc(OCCCC(=O)NCc2ccco2)c2ccccc21 | 4.0% | 39.8µM*
COc1ccc(N(C)C(=O)c2nc(-c3cccc(F)c3)n3c2CCCCC3)c(OC)c1 | / | -1.9%
COc1cc(OC)c(NC(=O)c2c(C)nn(-c3ccc(C)cc3)c2-n2cccc2)cc1Cl | / | -8.0%
Cc1ccccc1NC(=O)C(Cc1ccccc1)N1Cc2ccccc2C1=O (centres undefined) | / | 0.4%
COc1ccccc1NC(=O)c1c(NC(=O)c2ccco2)sc2c1CCC2 | -2.8% | ?
Cc1ccc(CNc2ncnc3c2c(-c2ccccc2)cn3-c2cccc(Cl)c2)cc1 | / | -0.1%
CC(=O)c1ccc(OCC(=O)N2CCCC2c2ccc3c(c2)OCCCO3)cc1 (centres undefined) | 3.4% | /
Cc1c(-c2ccc(Cl)cc2)[n+](=O)c2c(n1[O-])CCCC2 | -1.0% | 12.9%
O=C(CC1SC(N2CCOCC2)=NC1=O)Nc1ccc(Cl)cc1 (centres undefined) | -0.7% | ?
COc1ccc(CCNC(=O)c2ccc(CN3CCC(Cc4ccccc4)CC3)cc2)cc1 | -2.0% | -6.7%
COCc1ccc(C(=O)N2CCCC(C(=O)c3ccc(Cl)cc3C)C2)o1 (centres undefined) | -5.2% | 31.6µM*
NC(=O)c1c(NC(NC(=O)c2ccco2)C(=O)c2ccc(Cl)cc2)sc2c1CCCC2 (centres undefined) | -6.4% | 31.6µM*
CCOc1ccc(Nc2nc(N)nc(CCl)n2)cc1 | -0.8% | 25.1µM*
CC(Sc1nnc(Cc2cccs2)n1C1CCCCC1)C(=O)N1CCc2ccccc21 (centres undefined) | -13.3% | -3.2%
O=C(CCS(=O)(=O)c1ccc(Br)s1)NCc1ccccc1 | 4.1% | ?
Cn1c(C(=O)OCC(=O)NCc2ccco2)cc2sccc21 | 2.6% | 50.1µM*
CCN1C(=O)C(CC(=O)Nc2ccc(OC)cc2)N(Cc2ccco2)C1=S (centres undefined) | 15.0% | -14.3%
Cc1ccccc1NC(=O)CSc1nc(-c2cccs2)nc2cc(=O)[nH]n12 | -3.0% | 1.3%
COc1ccc(S(=O)(=O)NCCc2ccccc2)cc1OC | 0.2% | -28.3%
SMILES | SARS PLP yeast | Sm TGR inh
CNC(=O)C1CCC(Cn2c(=O)c3sccc3n(CC(=O)NCc3ccc(C)cc3)c2=O)CC1 (centres undefined) | / | -0.6%
O=C(/C=C/c1ccc(Cl)cc1Cl)c1nc2ccccc2[nH]1 | 0.9% | -17.0%
CN(C)CCCN1C(=O)c2cccc3c(Br)ccc(c23)C1=O | -0.8% | 8.91µM*
CCN(CC)CCNC(=O)c1cc(-c2ccco2)nc2ccccc12 | 0.5% | -30.8%
CC(=O)OCC1=C(C(=O)O)N2C(=O)C(NC(=O)COc3ccc(F)cc3)C2SC1 (centres undefined) | -1.2% | 14.1µM*
CN(C(=O)CSc1nc2ccc(NC(=O)c3cccc(F)c3)cc2s1)c1ccccc1 | / | 1.3%
CCc1ccc(-c2nc(CS(=O)CC(=O)NCc3ccccc3)c(C)o2)cc1 (centres undefined) | 0.2% | 8.91µM*
COC(=O)Cn1c(C2CC(=O)N(c3c(C)cccc3C)C2)nc2ccccc21 (centres undefined) | / | -4.8%
COc1cc(C(=O)OCC(=O)NCc2ccco2)cc(OC)c1OC | 0.6% | 44.7µM*
Cc1cccc(CC(=O)N2CC(=O)Nc3ccc(C)cc3C2c2ccc(F)cc2)c1 (centres undefined) | / | 5.4%
NC(=O)Nn1c(CCC(=O)O)ccc1-c1ccc(Cl)cc1 | 0.1% | -32.2%
COc1ccccc1OCCNc1cc(N2CCCCC2)ccc1[N+](=O)[O-] | -0.1% | -9.6%
Cc1ccc(-c2nc3ncccn3c2Nc2ccc3c(c2)OCCO3)o1 | -0.4% | 50.1µM*
C/C=C(\C)C(=O)NCCN1C2=NC[C@H](C(C)C)N2C[C@@H]1Cc1ccc(OC)cc1 | -0.5% | 0.0%
CCOc1ccccc1NC(=O)c1nc(S(=O)(=O)Cc2cccc(C)c2)ncc1Cl | -9.1% | 7.08µM*
COc1cc(OC)c(N(C)C(=O)Nc2cn(CC(C)C)c(=O)c3ccccc23)cc1Cl | / | -2.9%
Cc1ccc2oc(C(=O)Nc3c(C(=O)c4ccc(C)c(F)c4)oc4ccccc34)cc(=O)c2c1 | / | 2.7%
COc1ccc(C(=O)C(CN2CCCC2)c2ccccc2)cc1 (centres undefined) | -31.8% | -5.2%
CCOC(=O)c1cc2occc2n1CC(=O)Nc1ccc(OC)cc1OC | 4.1% | 20µM*
COc1ccccc1C(=O)Nc1nnc(S(=O)(=O)N(C)c2ccc(Cl)cc2)s1 | / | -1.4%
COc1ccccc1CN=c1c([N+](=O)[O-])nn(-c2ccc3c(c2)OCCO3)n1O | -6.5% | 39.8µM*
O=C(CC(Nc1ccccc1Cl)C(=O)O)c1ccccc1 (centres undefined) | -0.7% | /
Cc1ccc2oc(=O)c3cnn(CC(=O)N4CCN(c5cc(Cl)ccc5C)CC4)c3c2c1 | / | -2.2%
COc1ccc(CNC(=O)C(=O)NCC(c2ccco2)S(=O)(=O)c2ccc(C)cc2)cc1 (centres undefined) | / | -28.9%
O=C(Nc1cccc(S(=O)(=O)NC2=NCCCCC2)c1)c1cc(-c2ccco2)nc2ccccc12 | -0.5% | 11.2µM*
SMILES | SARS PLP yeast | Sm TGR inh
CCNC(=O)c1cnc2c(-c3ccccc3)c(C)nn2c1C | / | -3.8%
COc1ccc(C(=O)n2nnc3ccccc32)cc1OC | -9.1% | 6.31µM*
CC(=O)NN1C(=O)/C(=C\c2ccccc2)SC1=S | 0.7% | 10.1%
Cc1ccc(NCc2ccccc2O)cc1 | -5.3% | 17.9%
O=C(NC(Cc1ccccc1)C(=O)O)/C(=C/c1ccccc1)NC(=O)c1ccccc1 (centres undefined) | 21.3% | -5.4%
NS(=O)(=O)c1ccc(-c2ccc(/C=C3\C(=O)Nc4ccccc43)o2)cc1 | -2.8% | -26.5%
COc1ccc(NC(=O)Cn2c(C)cc3ccccc3c2=O)c(OC)c1 | / | -0.5%
COc1cc2cc(CCCOC(=O)c3ccc4c(c3)OCO4)oc(=O)c2cc1OC | 0.7% | 50.1µM*
NCC(O)c1cc(O)c(O)cc1F (centres undefined) | / | 44.7µM*
O=C(COc1ccccc1)NC1C(=O)N2C(C(=O)O)=C(Cl)CSC12 (centres undefined) | 0.2% | ?
COc1ccc(C(CNC(=O)COc2ccc(Cl)c(C)c2)N2CCOCC2)cc1 (centres undefined) | / | -0.6%
Clc1ccc(-c2csc(=Nc3ccccc3)n2Cc2ccc3c(c2)OCO3)cc1 | / | -10.9%
COc1ccc(N2C(=O)CC(Sc3nc(C)cc(C)c3C#N)C2=O)cc1 (centres undefined) | -22.4% | ?
CCOc1ccc(NC(=O)Cn2c(=O)oc3cc(S(=O)(=O)NC4CCCC4)ccc32)cc1 | / | -1.0%
CC(=O)c1cccc(-n2c(CCC(=O)O)ccc2-c2ccc(C)cc2)c1 | -1.4% | 31.6µM*
Cc1ccc(CN(C)c2nc(-c3cccnc3)nc3ccccc23)o1 | -1.2% | 39.8µM*
CCCc1nn2c(=O)cc(COC(=O)C3CCCCC3)nc2s1 | / | -0.5%
CCc1ccc(N2CC(C(=O)OC)CC2=O)cc1 (centres undefined) | -1.4% | /
O=C1CSC(c2cn(-c3ccccc3)nc2-c2cc3ccccc3oc2=O)N1Cc1ccco1 (centres undefined) | -27.6% | 22.4µM*
O=C(CCCn1c2ccccc2c(=O)c2ccccc21)Nc1cccc(Cl)c1 | / | 1.7%
COc1cccc(NC(=O)Cn2c(=O)ccc3cc(S(=O)(=O)N4CCC(C)CC4)ccc32)c1 | / | -1.0%
COc1ccc(O)c(/C=N/NC(=S)Nc2cccc(S(=O)(=O)N(C)C)c2)c1 | ? | -7.3%

Screening results from PubChem.
